# What was measured:
# Conditions in all cases: concentration: 1 μM, replicates: in singlicate; n = 1
# [1] = test system: NEK3
# [2] = test system: NEK4
# [3] = test system: NEK5
# [4] = test system: NEK6
# [5] = test system: NEK7
# [6] = test system: NEK9
# [7] = test system: T1, NIK
# T1 construct: gene MAP3K14
# [8] = test system: T2, NIM1
# T2 construct: gene MGC42105
# [9] = test system: NLK
# [10] = test system: T3, OSR1
# T3 construct: gene OXSR1
# 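Also: KINOMEscan kinase panel screen.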
SMILES,%Inh [1] [%],%Inh [2] [%],%Inh [3] [%],%Inh [4] [%],%Inh [5] [%],%Inh [6] [%],%Inh [7] [%],%Inh [8] [%],%Inh [9] [%],%Inh [10] [%]
CSc1nn2c(=O)cc(N3CCOCC3)nc2n1Cc1cccc(Cl)c1Cl [GSK2347225],1,0,18,17,37,47,0,21,21,6
O=C(CCO)NCCn1ccc2ncnc(Nc3ccc(Oc4cccc(C(F)(F)F)c4)c(Cl)c3)c21,18,0,0,0,0,0,6,0,0,0
COC(=O)c1cccc(NC(=O)NCCNc2ccnc(Nc3ccc(F)cc3)n2)c1 [GSK1379883],0,0,17,0,0,11,9,0,0,4
Cn1ccc2ncnc(Oc3ccc(NC(=O)Nc4cccnc4)c(Cl)c3)c21,9,0,0,8,0,3,0,0,0,7
FC(F)(F)c1ccc(-c2cc(-c3c[nH]nc3-c3ccccn3)ccn2)cc1 [GW599550],4,0,0,0,6,52,0,11,22,0
Cl.Cl.c1ccc(-c2cc3ccncc3cc2OC2CCNCC2)cc1 [GSK1122999],0,2,22,0,4,28,3,12,15,8
Fc1cccc(COc2ccc(Nc3ncnc4cc[nH]c34)cc2Cl)c1,12,3,16,11,9,10,9,48,0,21
c1ccc(-c2ccc3c(-c4ccnc(Nc5ccc6c(c5)OCCO6)n4)cnn3n2)cc1 [GW818941],0,4,14,15,43,27,10,7,17,0
Nc1nc(-c2ccccn2)c(-c2ccnc3ccccc23)s1 [GW548057],8,0,20,0,0,0,22,38,30,8
CNc1nccc(-c2c(-c3ccc(F)cc3)ncn2CCCN2CCOCC2)n1 [SB-222516],17,2,100,0,0,0,47,14,0,27
CS(=O)(=O)CCNCc1nc(-c2ccc3ncnc(Nc4ccc(OCc5cccc(F)c5)c(Cl)c4)c3c2)cs1.Cl [GW583340],3,0,6,0,0,11,0,6,0,0
O=c1cc(N2CCOCC2)nc2n(Cc3cccc(Cl)c3)ccn12 [GSK2296823],3,16,2,0,2,3,13,0,0,7
CCc1nc(-c2cccc(C)c2)c(-c2ccnc(NC(=O)c3ccccc3)c2)s1,27,0,2,28,16,13,22,11,23,10
Cl.Cn1ccc(-c2cccc(Nc3ccnc4cc(-c5nccs5)ccc34)c2)n1 [GW525701],17,0,0,0,0,0,51,18,6,15
O=C(Nc1ccccc1F)NC1CCN(c2ccnc(Nc3ccc(F)cc3)n2)C1 (stereo not drawn) [GSK1379722],4,9,12,0,0,0,14,15,17,0
O=C(NCCCN1CCCC1=O)c1cnc(NCc2cc(Cl)ccc2Cl)nc1NC1CCNCC1,37,0,0,0,0,0,0,0,2,0
OCCOCCn1ccc2ncnc(Nc3ccc(Oc4cccc(Cl)c4)c(Cl)c3)c21,10,0,0,0,0,0,0,0,0,0
CN1c2ccc(-c3ccc(C(=O)NCCO)cc3)cc2-c2[nH]ncc2S1(=O)=O,45,0,0,0,0,8,37,0,0,0
CC(C)N1CCC(n2cnc(-c3ccc(F)cc3)c2-c2ccnc(N)n2)CC1 [SB-223132],33,0,3,8,0,0,0,0,49,0
Cc1ccc(NC(=O)c2cccc(C#N)c2)cc1-c1ccc(C(=O)Nc2ccncc2)cc1 [GSK1398463],25,18,11,0,0,4,0,8,1,31
Cl.c1ccc(Cn2ccc3cc(Nc4ncnc5ccccc45)ccc32)cc1 [GW275568],12,5,28,0,9,24,0,10,20,1

# From publication PMC5540273 (PLoS ONE, 2017)
